Source: ChEMBL document CHEMBL3988442, “University of Dundee, Small-Polar-MMV Screening Library” (2021)
For some of these results: Entries with a potency or affinity are not part of this list.

Assays:
Design in all cases: scale not given: direction of the effect not stated beside the values
[1] = target: Protein translocase subunit SecA (Escherichia coli (strain K12)) (UniProt P10408); experiment: Assay to Identify E. coli SecA ATPase Inhibitors; assay type: functional; conditions: 30 µM
[2] = target: T1, Ubiquitin-activating enzyme e1, putative (Leishmania donovani (strain BPK282A1)) (UniProt E9BSI1); experiment: Leishmania donovani Ubiquitin Activating Enzyme (LdE1); assay type: functional; conditions: 30 µM
T1 sequence (whole entry): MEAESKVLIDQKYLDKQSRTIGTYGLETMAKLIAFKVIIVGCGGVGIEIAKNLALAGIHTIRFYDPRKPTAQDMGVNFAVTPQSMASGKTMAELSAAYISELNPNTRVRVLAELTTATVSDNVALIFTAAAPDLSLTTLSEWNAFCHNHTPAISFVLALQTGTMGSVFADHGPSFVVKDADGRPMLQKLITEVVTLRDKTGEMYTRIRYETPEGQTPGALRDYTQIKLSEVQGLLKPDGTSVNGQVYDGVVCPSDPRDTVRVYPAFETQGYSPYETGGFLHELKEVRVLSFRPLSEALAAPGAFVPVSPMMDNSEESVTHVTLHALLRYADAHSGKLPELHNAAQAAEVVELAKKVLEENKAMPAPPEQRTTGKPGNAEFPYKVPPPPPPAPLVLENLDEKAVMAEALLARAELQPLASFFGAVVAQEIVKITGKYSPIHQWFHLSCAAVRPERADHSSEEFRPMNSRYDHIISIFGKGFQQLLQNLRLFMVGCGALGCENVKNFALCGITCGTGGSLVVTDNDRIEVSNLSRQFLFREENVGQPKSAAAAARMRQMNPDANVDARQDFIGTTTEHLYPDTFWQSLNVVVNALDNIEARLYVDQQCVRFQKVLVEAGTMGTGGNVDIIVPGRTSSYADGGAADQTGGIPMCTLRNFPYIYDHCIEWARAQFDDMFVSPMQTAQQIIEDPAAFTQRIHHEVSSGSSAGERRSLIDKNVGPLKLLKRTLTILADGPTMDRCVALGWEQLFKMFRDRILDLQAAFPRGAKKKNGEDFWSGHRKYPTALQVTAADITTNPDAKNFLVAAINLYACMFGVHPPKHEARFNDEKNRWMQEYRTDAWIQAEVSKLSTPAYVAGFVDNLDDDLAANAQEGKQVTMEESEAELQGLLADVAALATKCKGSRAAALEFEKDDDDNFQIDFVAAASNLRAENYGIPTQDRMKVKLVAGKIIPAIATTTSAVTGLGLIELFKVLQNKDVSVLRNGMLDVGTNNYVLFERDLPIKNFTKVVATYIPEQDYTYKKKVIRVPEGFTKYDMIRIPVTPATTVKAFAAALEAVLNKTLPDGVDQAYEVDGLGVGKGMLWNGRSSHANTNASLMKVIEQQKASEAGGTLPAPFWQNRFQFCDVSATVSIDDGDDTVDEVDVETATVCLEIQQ

[3] = target: AMP-activated protein kinase, AMPK (Homo sapiens) (UniProt P54646+O43741+P54619+Q9UGJ0+Q9Y478+Q13131+Q9UGI9); experiment: AMP-dependent Kinase enzyme assay. An in vitro enzyme assay that detects ADP turnover that is directly proportional to AMPK activity. This uses naive AMPK that is activated during the assay with MK-8722; assay type: functional; conditions: 30 µM
[4] = target: Sialic acid-binding Ig-like lectin 9 (Homo sapiens) (UniProt Q9Y336); experiment: Hs-Siglec9 ALPHAscreen SOP 20170721; conditions: 10 µM
Trypanosoma cruzi = experiment: Trypanosoma cruzi phosphomannomutase and mannose-1-phosphate guanylyltransferase assay; assay type: functional; conditions: 10 µM
[5] = target: T2, Arginase-2, mitochondrial (Homo sapiens) (UniProt P78540); experiment: in vitro enzyme assay to detect the production of urea directly proportional to the activity of Arginase II; assay type: functional; conditions: 33.3 µM; further: in the data most compounds retested in dose-response had high values
T2 sequence (whole entry): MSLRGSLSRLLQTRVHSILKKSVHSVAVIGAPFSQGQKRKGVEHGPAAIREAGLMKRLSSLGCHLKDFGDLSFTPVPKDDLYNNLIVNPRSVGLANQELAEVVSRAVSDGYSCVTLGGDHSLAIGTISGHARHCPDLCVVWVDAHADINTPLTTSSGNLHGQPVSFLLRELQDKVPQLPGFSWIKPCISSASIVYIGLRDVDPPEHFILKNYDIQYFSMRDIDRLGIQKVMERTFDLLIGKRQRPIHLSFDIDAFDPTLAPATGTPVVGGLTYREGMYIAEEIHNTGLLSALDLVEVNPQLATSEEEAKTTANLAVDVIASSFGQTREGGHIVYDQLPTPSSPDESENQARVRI

[6] = target: T3, Proteasome subunit beta (Trypanosoma cruzi) (UniProt O96673); experiment: Trypanosoma cruzi proteasome chymotrypsin-like activity (TcProtChymo) assay.; further: in the data most compounds retested in dose-response had high values; assay type: functional; conditions: 9.37 µM
T3 sequence (whole entry): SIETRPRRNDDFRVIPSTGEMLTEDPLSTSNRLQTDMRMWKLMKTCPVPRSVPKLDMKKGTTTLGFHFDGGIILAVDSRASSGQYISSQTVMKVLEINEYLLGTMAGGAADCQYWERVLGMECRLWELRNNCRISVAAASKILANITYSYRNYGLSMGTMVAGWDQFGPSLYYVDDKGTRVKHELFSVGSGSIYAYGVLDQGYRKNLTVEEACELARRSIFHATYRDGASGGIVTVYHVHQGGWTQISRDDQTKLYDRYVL

Homo sapiens = species: Homo sapiens; experiment: To identify inhibition of the IFN signalling (Jak-Stat) pathway via expression of an eGFP reporter gene under the control of an IFN-stimulated response element (ISRE) containing MxA promoter.; assay type: functional; conditions: 30 µM
[7] = target: T4, Tyrosyl-tRNA synthetase, putative (Trypanosoma cruzi (strain CL Brener)) (UniProt Q4DSP6); experiment: Trypanosoma cruzi tyrosyl tRNA synthetase (TcYRS) _High Tyrosine SOP; assay type: functional; conditions: 30 µM; further: in the data most compounds retested in dose-response had high values
T4 sequence (whole entry): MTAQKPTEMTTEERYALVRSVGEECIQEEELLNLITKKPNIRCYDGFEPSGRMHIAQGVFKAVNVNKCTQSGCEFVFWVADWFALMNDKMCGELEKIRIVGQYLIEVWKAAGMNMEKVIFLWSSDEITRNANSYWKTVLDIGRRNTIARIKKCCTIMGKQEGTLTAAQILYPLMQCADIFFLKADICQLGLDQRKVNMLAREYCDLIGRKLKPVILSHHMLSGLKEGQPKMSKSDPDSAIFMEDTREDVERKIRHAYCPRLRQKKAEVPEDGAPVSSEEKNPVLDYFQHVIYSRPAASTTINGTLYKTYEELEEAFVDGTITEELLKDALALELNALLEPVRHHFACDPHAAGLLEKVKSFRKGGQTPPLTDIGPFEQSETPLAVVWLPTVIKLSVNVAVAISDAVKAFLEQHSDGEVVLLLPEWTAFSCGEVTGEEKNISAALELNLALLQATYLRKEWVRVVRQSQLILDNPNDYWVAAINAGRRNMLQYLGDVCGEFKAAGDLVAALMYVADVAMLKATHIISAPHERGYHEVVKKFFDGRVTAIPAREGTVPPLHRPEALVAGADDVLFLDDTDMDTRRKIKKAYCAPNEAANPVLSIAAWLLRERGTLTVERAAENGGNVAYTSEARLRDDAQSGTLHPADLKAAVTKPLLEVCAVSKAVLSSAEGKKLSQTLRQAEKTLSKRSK

[8] = target: T4, Tyrosyl-tRNA synthetase, putative (Trypanosoma cruzi (strain CL Brener)); experiment: Trypanosoma cruzi tyrosyl tRNA synthetase (TcYRS) SOP; assay type: functional; conditions: 30 µM
[9] = target: Chromo domain-containing protein 1 (Saccharomyces cerevisiae (strain ATCC 204508 / S288c) (Baker's yeast)) (UniProt P32657); experiment: ScCHD-1 Enzyme Inhibition Assay; assay type: functional; conditions: 30 µM; further: in the data most compounds retested in dose-response had high values
Chromo domain-containing protein 1 (Saccharomyces cerevisiae (strain ATCC 204508 / S288c) (Baker's yeast)), sequence (P32657 whole entry, the tested form may be a part): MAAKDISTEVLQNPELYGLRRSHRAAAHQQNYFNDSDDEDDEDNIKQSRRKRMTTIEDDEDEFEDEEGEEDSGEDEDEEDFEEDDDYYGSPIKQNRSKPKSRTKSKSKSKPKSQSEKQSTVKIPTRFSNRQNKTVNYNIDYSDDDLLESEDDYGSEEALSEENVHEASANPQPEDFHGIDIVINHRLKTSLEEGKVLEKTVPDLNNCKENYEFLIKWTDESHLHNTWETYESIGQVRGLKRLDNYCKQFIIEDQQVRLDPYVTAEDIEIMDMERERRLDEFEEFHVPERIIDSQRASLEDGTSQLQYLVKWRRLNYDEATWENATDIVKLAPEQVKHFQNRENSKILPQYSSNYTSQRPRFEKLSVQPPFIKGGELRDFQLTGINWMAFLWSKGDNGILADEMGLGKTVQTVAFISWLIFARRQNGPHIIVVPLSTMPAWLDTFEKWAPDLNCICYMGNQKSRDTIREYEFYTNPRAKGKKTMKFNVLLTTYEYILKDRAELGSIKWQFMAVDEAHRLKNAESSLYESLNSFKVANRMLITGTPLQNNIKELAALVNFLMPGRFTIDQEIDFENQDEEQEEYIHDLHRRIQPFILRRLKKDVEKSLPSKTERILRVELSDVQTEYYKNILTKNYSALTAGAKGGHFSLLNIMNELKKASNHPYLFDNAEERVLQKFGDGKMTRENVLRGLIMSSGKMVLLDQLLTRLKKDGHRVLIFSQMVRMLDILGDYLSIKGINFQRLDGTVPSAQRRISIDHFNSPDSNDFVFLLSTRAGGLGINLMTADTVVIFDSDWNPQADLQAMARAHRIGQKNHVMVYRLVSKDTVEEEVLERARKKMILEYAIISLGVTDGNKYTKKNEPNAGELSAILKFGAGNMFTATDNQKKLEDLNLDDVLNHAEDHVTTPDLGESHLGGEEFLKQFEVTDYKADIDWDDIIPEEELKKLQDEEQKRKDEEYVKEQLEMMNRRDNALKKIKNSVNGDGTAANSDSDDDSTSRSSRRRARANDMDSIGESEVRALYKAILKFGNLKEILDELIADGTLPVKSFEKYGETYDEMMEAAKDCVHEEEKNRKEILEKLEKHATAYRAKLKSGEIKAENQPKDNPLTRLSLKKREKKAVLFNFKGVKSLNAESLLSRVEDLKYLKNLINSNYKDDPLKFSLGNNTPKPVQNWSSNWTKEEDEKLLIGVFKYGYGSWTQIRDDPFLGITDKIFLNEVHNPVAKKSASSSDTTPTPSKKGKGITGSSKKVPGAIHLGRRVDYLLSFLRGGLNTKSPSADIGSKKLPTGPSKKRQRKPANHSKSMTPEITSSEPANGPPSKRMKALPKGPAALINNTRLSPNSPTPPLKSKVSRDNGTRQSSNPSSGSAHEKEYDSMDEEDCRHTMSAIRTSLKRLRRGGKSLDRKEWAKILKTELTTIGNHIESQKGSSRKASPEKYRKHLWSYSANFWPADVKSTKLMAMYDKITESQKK

Sialic acid-binding Ig-like lectin 9 (Homo sapiens), sequence (Q9Y336 whole entry): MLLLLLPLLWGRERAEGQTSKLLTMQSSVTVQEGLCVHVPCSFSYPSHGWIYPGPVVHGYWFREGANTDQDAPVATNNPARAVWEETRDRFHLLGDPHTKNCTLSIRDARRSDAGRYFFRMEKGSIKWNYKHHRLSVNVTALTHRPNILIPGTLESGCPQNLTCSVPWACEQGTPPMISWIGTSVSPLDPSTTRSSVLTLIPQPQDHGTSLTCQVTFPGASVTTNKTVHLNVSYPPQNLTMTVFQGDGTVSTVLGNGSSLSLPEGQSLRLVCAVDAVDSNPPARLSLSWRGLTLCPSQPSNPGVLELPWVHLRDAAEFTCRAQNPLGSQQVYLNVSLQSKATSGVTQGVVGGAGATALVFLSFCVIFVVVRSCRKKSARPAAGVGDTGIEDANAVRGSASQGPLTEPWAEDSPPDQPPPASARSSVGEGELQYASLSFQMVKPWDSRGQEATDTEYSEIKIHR
Protein translocase subunit SecA (Escherichia coli (strain K12)), sequence (P10408 whole entry): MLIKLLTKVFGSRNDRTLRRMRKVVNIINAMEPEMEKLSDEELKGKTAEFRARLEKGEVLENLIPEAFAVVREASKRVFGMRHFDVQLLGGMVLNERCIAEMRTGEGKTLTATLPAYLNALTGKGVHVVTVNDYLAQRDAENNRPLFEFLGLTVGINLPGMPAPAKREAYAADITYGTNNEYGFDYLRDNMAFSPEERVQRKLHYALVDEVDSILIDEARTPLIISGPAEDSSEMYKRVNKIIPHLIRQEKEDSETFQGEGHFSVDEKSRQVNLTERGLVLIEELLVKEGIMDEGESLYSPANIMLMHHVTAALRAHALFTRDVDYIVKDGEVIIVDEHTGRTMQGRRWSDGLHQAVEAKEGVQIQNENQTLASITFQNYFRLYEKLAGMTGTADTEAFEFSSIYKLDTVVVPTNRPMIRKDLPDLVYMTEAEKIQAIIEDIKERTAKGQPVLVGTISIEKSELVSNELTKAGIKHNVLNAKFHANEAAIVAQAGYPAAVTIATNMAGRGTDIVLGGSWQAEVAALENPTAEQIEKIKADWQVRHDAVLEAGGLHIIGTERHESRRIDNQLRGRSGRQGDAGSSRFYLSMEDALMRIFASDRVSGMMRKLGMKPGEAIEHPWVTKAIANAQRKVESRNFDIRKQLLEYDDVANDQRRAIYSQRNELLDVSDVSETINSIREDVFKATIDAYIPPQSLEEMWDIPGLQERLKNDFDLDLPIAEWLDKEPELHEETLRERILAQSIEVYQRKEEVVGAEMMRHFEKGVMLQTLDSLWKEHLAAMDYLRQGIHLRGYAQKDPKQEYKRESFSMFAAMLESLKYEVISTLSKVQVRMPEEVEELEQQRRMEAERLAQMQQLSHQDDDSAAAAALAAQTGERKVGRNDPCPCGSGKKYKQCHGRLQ

Row | SMILES | Percent Effect [1] [%] | Percent Effect [2] [%] | Percent Effect [3] [%] | Percent Effect [4] [%] | Percent Effect (Trypanosoma cruzi) [%] | Percent Effect [5] [%] | Percent Effect [6] [%] | Percent Effect (Homo sapiens) [%] | Percent Effect [7] [%] | Percent Effect [8] [%] | Percent Effect [9] [%]
1 | Cc1cc(CN(C)C(=O)C2CCCN(C(=O)c3ccc(Cl)cc3)C2)no1 (configuration not stated) | -4.75 | -39 | 3.47 | 5.71 | -0.885 | -20.7 | 11.7 | 0.275 | 2.15 | 11.1 | -7.95
2 | O=C(c1ccc[nH]1)N1CCn2cc(Cn3cncn3)nc2C1 | -0.971 | 2.67 | 2.39 | -2.2 | -3.94 | 3.03 | 11.2 | 13.4 | 3.19 | -1.28 | -3.1
3 | Cc1cc(N2CCCC2c2cnccn2)ncn1 (configuration not stated) | -2.62 | 6.76 | 8.11 | 0.00484 | -2.37 | 0.696 | 7.02 | 5.1 | 8.6 | 14.3 | -2.99
4 | Cc1nc(C)n(C2CCCN(C(=O)c3sccc3C3CC3)C2)n1 (configuration not stated) | -1.6 | 2.53 | -0.568 | -3.81 | -5 | 1.9 | 0.409 | 22.4 | -2.46 | -8.86 | -7.52
5 | CC(O)CN(CC(=O)NC(=O)NCC(F)(F)F)c1ccccc1 (configuration not stated) | -4.64 | 7.79 | 6 | 6.31 | -3.82 | 1.9 | 7.36 | 17.3 | 0 | 11.8 | -9.73
6 | CCCC1(CO)CCCN(c2ncccc2F)C1 (configuration not stated) | -0.789 | 5.41 | -4.77 | 3.77 | -1.16 | -2.38 | 14.8 | 10.4 | 5.82 | 12.2 | -3.22
7 | COc1c(CNCc2cnn(C)c2)c(C(C)C)nn1C | -4.88 | 23.7 | -11.3 | -0.847 | 3.01 | 3.45 | 7.18 | -15.7 | 6.37 | 21.9 | -13.8
8 | CNS(=O)(=O)c1ccc(CNC(=O)NCC2CCOC2)cc1 (configuration not stated) | -3.53 | 15.6 | 0.491 | 2.49 | 1.86 | -0.21 | 11.7 | -1.37 | 7.62 | 14.1 | -9.18
9 | COc1ccc(NC(=O)N2CCCC2c2ccco2)cc1OC (configuration not stated) | 0.301 | 13 | 7.21 | -3.22 | -4.24 | -0.645 | 9.57 | 19.6 | -5.29 | 14.1 | -9.73
10 | O=C(NCCn1ccc(-c2ccccn2)n1)C1CC1 | -1.6 | 0 | 8.98 | 2.65 | -3.85 | 5.81 | 2.79 | 7.05 | 3.17 | 3.85 | -0.508
11 | Cc1csc(C2CCCN(C(=O)c3ccc(=O)n(C)n3)C2)n1 (configuration not stated) | -1.5 | 0 | -1.05 | -7.99 | -4.2 | 2.23 | 1.97 | -5.09 | -1.07 | -1.24 | -2.21
12 | CN1CCN(Cc2cnc3n2CCN(Cc2cccs2)C3)CC1 | -1.16 | 21.6 | -2.7 | -1.5 | 3.62 | 2.87 | 19.7 | -1.05 | 4.32 | 20.5 | -0.68
13 | Cn1ccnc1CN1CCC2(CC1)CN(CC1CC1)C(=O)CO2 | -1.66 | 0 | 7.96 | -0.145 | -0.296 | -1.94 | 0.522 | 12.5 | 4.23 | 8.97 | 90.8
14 | Cn1cc(C2CCCN2Cc2csc(C(C)(C)C)n2)cn1 (configuration not stated) | -8.01 | 12.7 | -5.07 | 14.2 | 6.33 | -5.32 | 4.01 | -16.1 | 8.37 | 16.5 | -9.19
15 | O=C(NCc1ccccn1)[C@H]1COC[C@H]2CN(Cc3ccoc3)C[C@H]21 | -2.43 | 2.7 | 6.89 | -1.93 | -6.16 | 2.87 | 20.3 | -4.49 | 5.41 | 7.69 | -5.52
16 | Cc1noc(C2CCCN(C(=O)c3ccc(Br)o3)C2)n1 (configuration not stated) | -6.46 | 13 | -5.37 | -19.7 | 7.54 | -4.84 | 13.8 | 1.55 | 3.81 | 21.2 | -17.1
17 | Cc1csc2c(N3CCC(NCCCc4ccncc4)CC3)ncnc12 | -0.362 | 2.6 | 5.76 | 17.7 | -1.08 | -1.38 | 6.49 | -3.09 | 7.53 | 11.1 | -2.5
